PubChem BioAssay AID1030 (National Center for Advancing Translational Sciences (NCATS), 2008)
Several values for one entry are separate records, joined by “and”; a condition that tells them apart may be missing. Equal entries are not always repeated. Among all 220,000 compounds or so, about 16,000 (7.3%) were called active. About 25% were inconclusive and are not listed. Only a selection was taken, and actives are over-represented in it overall. Values without a mark were called inactive. Calls follow the shape of the dose curve; as a rule, active = well fitted inhibition curve with a large enough effect (not every such curve was filed as active); inconclusive = small, poorly fitted or top-dose-only effect, or another doubt; inactive = no such curve, though single readings can be large or run the other way.

Biological target: Aldehyde dehydrogenase 1A1 (Homo sapiens) (UniProt P00352)
Sequence (P00352 whole entry, looked up): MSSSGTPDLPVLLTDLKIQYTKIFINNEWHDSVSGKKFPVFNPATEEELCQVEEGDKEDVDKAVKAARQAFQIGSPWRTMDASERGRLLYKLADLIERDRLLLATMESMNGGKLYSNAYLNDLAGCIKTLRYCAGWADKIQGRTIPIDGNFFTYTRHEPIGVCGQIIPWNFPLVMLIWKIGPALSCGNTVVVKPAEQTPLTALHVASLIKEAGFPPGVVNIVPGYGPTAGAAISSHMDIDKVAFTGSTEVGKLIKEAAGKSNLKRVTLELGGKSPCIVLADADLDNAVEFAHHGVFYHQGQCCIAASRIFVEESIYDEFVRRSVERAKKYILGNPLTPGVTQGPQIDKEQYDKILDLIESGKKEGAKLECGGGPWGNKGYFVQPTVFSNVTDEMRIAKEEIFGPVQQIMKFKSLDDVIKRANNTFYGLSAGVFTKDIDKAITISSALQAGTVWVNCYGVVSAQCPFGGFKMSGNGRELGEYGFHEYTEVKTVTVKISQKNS
Test: qHTS Assay for Inhibitors of Aldehyde Dehydrogenase 1 (ALDH1A1);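 as to activity, negative = inhibition: plate controls were no enzyme wells and a reference inhibitor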
Settings: Purified ALDH1A1, NADH fluorescence, propionaldehyde substrate; series mostly up to 75.3 µM; activity, negative = inhibition: at the top concentration
Potency is read from the fitted curve at half-maximal effect.

Compound	Potency	activity, negative = inhibition
Cc1ccc(-c2cc(C(=O)N3CCC4(CC3)OCCO4)no2)cc1		-7.21%
O=C(O)C1C2CCC(O2)C1C(=O)O (stereo not given)		8.57%
CCCC[N+]1(C)C2CC(OC(=O)C(CO)c3ccccc3)CC1C1OC12 (stereo not given)	inactive	
C=CCN1CCC23c4c5ccc(O)c4O[C@H]2C(=O)CC[C@@]3(O)C1C5 (stereo not given in full)	inactive	
O=C1NC(=O)C(CCc2ccccn2)(Cc2cccc(Cl)c2Cl)C(=O)N1c1ccc(Br)cc1 (stereo not given)		2.63%
c1ccc2sc(C3CCCNC3)nc2c1 (stereo not given)		8.39%
CN(C)/C=C(\C=[N+](C)C)c1[nH]ncc1[N+](=O)[O-]		-1.75%
CCOC(=O)C1CN(C)CCC1=O (stereo not given)		3.02%
CCOC(=O)C1=C(C)OC(N)=C(C(=O)OC)C12C(=O)Nc1ccc(Br)cc12 (stereo not given)		0.235%
CN(C)c1ccc(/C=C2\CC3C4CC=C5CC(O)CCC5(C)C4CCC3(C)C2=O)cc1 (stereo not given)		1.47%
CC[N+](CC)(CC)CCCCCCCCCC[N+](CC)(CC)CC		0.542%
c1ccc2sc(SNC3CCCCC3)nc2c1	0.794 µM (active)	
CN(C)CCCN=Cc1c(O)n(Cc2ccco2)c(=O)[nH]c1=O		-1.51%
CC(=O)c1c(O)c(C)c(O)c(Cc2c(O)c3c(c(C(=O)/C=C/c4ccccc4)c2O)OC(C)(C)C=C3)c1O	17.8 µM (active) and 14.1 µM (active)	
C=CCSSCC=C	6.31 µM (active)	
COC1=C[C@]23CCCN2CCc2cc4c(cc2[C@@H]3[C@@H]1O)OCO4		-1.15%
O=c1oc2ccccc2c(O)c1C(c1ccccc1O)c1c(O)c2ccccc2oc1=O		10.4%
CCCOC(=O)C1C2c3ccccc3C(c3ccccc32)C1C(=O)O (stereo not given)		-3.46%
CCN(CC)P(=O)(Oc1cccc(C)c1)N(CC)CC		2.46%
CNC(C)[C@@H](O)c1ccccc1 (stereo not given in full)		-5.15%
COC(=O)c1ccc2[se]c(CC3CCCCC3)c(I)c2c1		4.76%
CCOc1ccc(C2SCC(=O)Nc3c2c(C)nn3C2CCOC(C)(C)C2)cc1 (stereo not given)		19.5%
COC(=O)CN1C(=O)C2(C(C(=O)OC)=C(N)Oc3ccccc32)C2=C1CC(C)(C)CC2=O (stereo not given)	1 µM (active)	
Cc1cc(C)cc(NC(=S)NC2CC3CCCC(C2)N3Cc2cccs2)c1 (stereo not given)		-4.86%

Compound	Potency	activity, negative = inhibition
CC(=O)Nc1ccccc1C(=O)OCC(=O)c1cccc2ccccc12		1.69%
CC1CCCCN1Cc1cccnc1 (stereo not given)		-10.2%
O=C(CN1CCCC1=O)NCCc1ccccc1		4.93%
c1ccc(CN2CC[C@@]3(CCCNC3)C2)cc1		6.49%
CN(C)C(=O)Oc1cc(=O)n2c3c(cccc13)CCC2		-0.966%
COc1ccc(CCn2c(O)c(C=NC3CC3)c(=O)[nH]c2=O)cc1OC		11%
CCOCCc1c(O)[nH]c(=S)[nH]c1=O		-3.64%
C1CC[C@H]([C@@]23C[C@H](C[C@H]4CCCN[C@H]42)[C@@H]2CCCCN2C3)NC1		5.48%
C[C@H]1CC[C@@]2(NC1)O[C@@H]1C[C@H]3[C@@H]4CC=C5C[C@@H](O)CC[C@]5(C)[C@@H]4CC[C@]3(C)[C@@H]1[C@@H]2C		6.18% [at 20.9 µM]
C=CCN1C(=O)C2(C(C(=O)OCC)=C(N)Oc3c2c(=O)oc2ccccc32)c2ccccc21 (stereo not given)	0.398 µM (active)	
ClC(Cl)=C(Cl)C(Cl)=C(Cl)Cl		6.19%
CC(C(=O)Nc1ccc(Cl)cc1Cl)N1CC=C(c2ccccc2)CC1 (stereo not given)		-8.8%
CN1CCN(C(=O)O[C@@H]2c3nccnc3C(=O)N2c2ccc(Cl)cn2)CC1		-0.229%
CC1(C)C(c2ccccc2)=NC(c2cccnc2)=[N+]1[O-]		4.87%
COc1cc(C(=S)N2CCOCC2)ccc1O	18.9 µM (active)	
c1ccc2sc(N3CCNCC3)nc2c1		8.53%
CC(=O)Cc1ccc(OC(C)C)cc1		4.31%
CC[N+]1(C)CCCC(OC(=O)C(O)(c2ccccc2)c2ccccc2)C1 (stereo not given)	inactive	
CC(C)(O)c1[se]c2ccccc2c1I		-9.12%
CCCCC(=O)N/N=C/c1c(O)n(CC)c(=S)n(CC)c1=O		-14.7%
Cc1ccsc1C(=O)C1CCCN(Cc2ccc(O)cc2)C1 (stereo not given)		-0.25%
Cc1cccc([C@H](C)c2cnc[nH]2)c1C		-6.99%
CCN1C[C@@]2(COC)CC[C@H](OC)[C@]34[C@@H]1[C@]1(OCO[C@@]15C[C@@H](OC)C1C[C@H]3[C@H]5[C@@H]1OC)[C@H](O)[C@@H]24		-7.9% [at 20.9 µM]
CC(C)CC(C)Nc1ccc(Nc2ccccc2)cc1 (stereo not given)	14.1 µM (active)	

Compound	Potency	activity, negative = inhibition
N#CC1=C(N)Oc2c(c(=O)oc3ccccc23)C1c1ccccc1OC(=O)c1cccs1 (stereo not given)		4.05%
O=C1NC(=O)N(c2ccc(F)cc2)C(=O)/C1=C/c1ccc2c(c1)CCCN2Cc1ccccc1	0.158 µM (active)	
c1ccc(C2NCc3ccccc3-n3cccc32)cc1 (stereo not given)		-2.04%
CC(=O)NC(=O)NC(C)Cc1ccccc1 (stereo not given)		4.95%
O=Cc1cn(Cc2ccc(F)cc2Cl)c2ccccc12	3.16 µM (active)	
CN(C)c1nc(N(C)C)nc(N(C#N)CCCl)n1	6.31 µM (active)	
Fc1ccc(C(OCCN2CCN(C/C=C\c3ccccc3)CC2)c2ccc(F)cc2)cc1		-3.07%
CC(C)n1c(=O)c(C=Nc2ccc(Br)cc2)c(O)n(Cc2ccco2)c1=O	14.1 µM (active)	
CCOC(=O)CC1=C(C(=O)OCC)C2(C(=O)N1)C(C(=O)OC)=C(N)Oc1ccccc12 (stereo not given)		6.23%
ClCCBr		6.88%
O=C1C2CCN(CC2)C1(CO)CO	inactive	
COC(=O)N(c1ccc(OC)cc1)P1(=S)OCCC(C)O1 (stereo not given)	2.24 µM (active)	
CCOC(=O)c1ncn2c1[C@@H]1CCCN1C(=O)c1cc(OC)ccc1-2		-5.12%
ClC(Cl)(Cl)c1ccccc1	inactive	
C/C(=C\C=C/[C@@H](C)C(=O)O)[C@H]1CN[C@H](C(=O)O)[C@@H]1CC(=O)O		-4.2%
CC12CN3CC(C)(CN(C1)C3c1cccs1)C2 (stereo not given)		4.85%
Cc1cc(-c2ccc(N)c(C)c2)ccc1N	28.2 µM (active)	
Cc1ccc(S(=O)(=O)O[C@H]2CN3CCC2CC3)cc1		4.24% [at 13.5 µM]
COC1=C[C@@H]2[C@@H]3Cc4ccc(OC)c(O)c4[C@]2(CCN3C)CC1=O		0.364%
O=C(CSC1c2ccccc2-c2ccccc21)N/N=C/c1ccccc1		-2.88%
CN(C)C1C(=O)C(C(N)=O)=C(O)[C@@]2(O)C(=O)C3=C(O)c4c(O)cccc4[C@@](C)(O)C3C[C@@H]12 (stereo not given in full)		-12.3%
C[C@@H]1C[C@@H]2O[C@H]2/C=C\C=C\C(=O)Cc2c(Cl)c(O)cc(O)c2C(=O)O1		-5.35%
CCOC(=O)C(O)(c1ccc(N=Cc2ccccc2O)c(C)c1)C(F)(F)F (stereo not given)		-8.17%
CCC/C(=N\O)c1c[nH]c2ccccc12		5.13%

Compound	Potency	activity, negative = inhibition
O=C(OCC(=O)c1cccs1)C1=COCCO1	14.1 µM (active)	
NCC(O)c1ccc(O)cc1 (stereo not given)	inactive	
O=C(C1CC(=O)N(C2CCCC2)C1)N1CCC2(CC1)OCCO2 (stereo not given)		2.67%
Cc1ccc(-c2nn(CCC#N)cc2C(=O)O)cc1C		18.1%
Cc1cccc(N2C(=O)NC(=O)/C(=C\c3cnn(-c4ccccc4)c3)C2=O)c1	7.08 µM (active)	
CCCn1c(C(=O)c2ccccc2OC)nc2ccccc21		-12.3%
NC[C@H](O)c1ccc(O)cc1		-2.77% [at 20.9 µM]
CO[C@@H]1C[C@@H](C[C@H]2CC[C@H](C)[C@@H]([C@@H](C)C(=O)O)O2)O[C@]2(O[C@](C)([C@H]3CC[C@@](C)(C4OC([C@H]5O[C@@](O)(CO)[C@H](C)C[C@@H]5C)C[C@@H]4C)O3)C[C@H]2C)[C@@H]1C (stereo not given in full)		-0.0239%
COc1ccc(C2=NOC(COC(=O)c3ccc4ccccc4n3)C2)cc1 (stereo not given)	5.62 µM (active)	
COc1ccc(C(=O)C2CCCN(Cc3ccc(C)s3)C2)cc1OC (stereo not given)		-3.12%
CC[C@H]1CN2CCc3cc(OC)c(OC)cc3[C@@H]2C[C@@H]1C[C@H]1NCCc2cc(OC)c(OC)cc21	inactive	
O=C1C2(Cl)C3(Cl)C4(Cl)C(Cl)(Cl)C5(Cl)C3(Cl)C1(Cl)C5(Cl)C24Cl (stereo not given)		0.669%
O=C(NCC(c1cccnc1)N1CCN(c2ccccc2)CC1)Oc1ccccc1 (stereo not given)		-6.2%
CC(=O)CC(C)C	12.6 µM (active)	
COc1cc2c(cc1OC)[C@@H]1C(=O)c3ccc(O)c(CC=C(C)C)c3OC1CO2 (stereo not given in full)		9.01%
COc1ccc2c3c1O[C@H]1C[C@@H](O)C=C[C@@]31CCN(C)C2		-3.43%
CCN1C[C@]2(COC)C(O)C[C@H](OC)[C@@]34C5C[C@]6(O)C(OC)C(O)[C@](OC(C)=O)(C5C6OC(=O)c5ccccc5)C(C(OC)C23)C14 (stereo not given in full)		-3.76%
CC(=O)c1c(O)c(C)c(O)c(Cc2c(O)c3c(c(C(=O)/C=C\c4ccccc4)c2O)OC(C)(C)C=C3)c1O	22.4 µM (active)	
CC(C)(c1ccc(OC[C@@H]2CO2)cc1)c1ccc(OC[C@H]2CO2)cc1		-3.47%
NCC[Se][Se]CCN	3.55 µM (active)	
CCc1cccc2c(C#N)cn(CC(=O)N3CCOCC3)c12		0.358%
CCCCCCCCCCCCCC(=O)O[C@@H]1[C@@H](C)[C@@]2(O)[C@@H](C=C(CO)C[C@]3(O)C(=O)C(C)=C[C@@H]23)[C@@H]2C(C)(C)[C@]12OC(C)=O		-2.86%
Cn1c(O)c(C=NCCCC(=O)O)c(=O)n(C)c1=O		-4.25%
